# Sampled rows, rich in hits. Any-hit rate of the full collection: about 10%.
# Six1-Eya2 inh: qHTS Assay for Inhibitors of the Six1/Eya2 Interaction. Homeobox protein SIX1 (Homo sapiens) + Protein phosphatase EYA2 (Homo sapiens), …. AlphaScreen GST-Six1/His-Eya2 binding, biochemical; hits give low values. AID 651725, 2012. actives 0.56% (n = 360,000). activity change, % (concentration not given with the values); in the data active means activity change below about -65%; inconclusive means mostly about -30% to -63%; further: on the % scale 0 is the no-effect control and ±100 the full control effect
#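 Six1/Eya2 binding was read as AlphaScreen signal after compounds were pinned into GST-Six1 plus His-tagged Eya2 (5X stock 250/500 nM) in pH 8.0 Tris/NaCl/TCEP buffer, beads added, then incubated 1 h, 37 C, dark.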
# G9a inh: qHTS Assay for Inhibitors of Histone Lysine Methyltransferase G9a | Histone-lysine N-methyltransferase EHMT2 (Homo sapiens), Q96KQ7 | G9a H3K9 monomethylation, AlphaScreen, 2 h | Potency, µM (series often up to 102 µM), for the others: at the top dose activity, negative = inhibition, actives largely listed as inhibitors | actives 8.8% (n = 350,000) | AID 504332, 2011; further: potency means the concentration at half of the fitted maximal effect; on the % scale 0 is the no-effect control and ±100 the full control effect; nearly all actives have a fitted effect of over 75% in size
# Target sequence (Q96KQ7 913-1193 limits assumed): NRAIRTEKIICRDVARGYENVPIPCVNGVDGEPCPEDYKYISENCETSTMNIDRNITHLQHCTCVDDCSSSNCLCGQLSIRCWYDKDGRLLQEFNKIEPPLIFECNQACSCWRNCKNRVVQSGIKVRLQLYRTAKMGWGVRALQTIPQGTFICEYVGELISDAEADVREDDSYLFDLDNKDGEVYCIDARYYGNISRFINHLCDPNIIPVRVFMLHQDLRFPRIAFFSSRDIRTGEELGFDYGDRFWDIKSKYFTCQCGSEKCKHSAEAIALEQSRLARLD
#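 Methyltransferase reactions run at room temperature for 2 h (20 nM enzyme, 500 nM biotin-H3K9 peptide, 20 uM SAM) after a 15 min compound preincubation; product detected by AlphaScreen beads and anti-H3K9me1 antibody.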
# CtBP-E1A blk: qHTS Assay for Inhibitors of the CtBP/E1A Interaction | CtBP / adenovirus E1A interaction (AlphaScreen) | AlphaScreen GST-E1A/His-CtBP binding, 1536-well; hits give low values | activity change, % (test concentration not listed) | actives 0.49% (n = 340,000); in the data active means activity change below about -65%; inconclusive means mostly about -30% to -63%; further: on the % scale 0 is the no-effect control and ±100 the full control effect
#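 In 5 uL wells, 23 nL compound meets equimolar GST-E1A and His-CtBP (5X stock 125 nM each) for 2 h, 37 °C. Beads (5X, 50 ug/mL) then 1 h, 37 °C, dark.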
# JMJD2A Tudor: qHTS Assay for Inhibitors of JMJD2A-Tudor Domain; Lysine-specific demethylase 4A (Homo sapiens), O75164; actives 4.4% (n = 390,000); Potency, µM (series often up to 114 µM), for inactives: at the top dose activity change, negative = inhibition, most hits filed as inhibitors; AlphaScreen JMJD2A-Tudor / H3K4me3 peptide binding; AID 504339, 2011; further: potency means the concentration at half of the fitted maximal effect; on the % scale 0 is the no-effect control and ±100 the full control effect; nearly all actives have a fitted effect of over 50% in size
# HP1b chromo inh: HTS for Inhibitors of HP1-beta Chromodomain Interactions with Methylated Histone Tails | AlphaScreen HP1-beta / biotin-H3K9me3 peptide binding | Potency, µM (top dose mostly 114 µM), without a hit: at the highest dose activity change, negative = inhibition, most hits filed as inhibitors | actives 0.56% (n = 390,000) | AID 540317, 2011; further: potency means the concentration at half of the fitted maximal effect; nearly all actives have a fitted effect of over 70% in size
# Target sequence (P83916 whole entry, looked up): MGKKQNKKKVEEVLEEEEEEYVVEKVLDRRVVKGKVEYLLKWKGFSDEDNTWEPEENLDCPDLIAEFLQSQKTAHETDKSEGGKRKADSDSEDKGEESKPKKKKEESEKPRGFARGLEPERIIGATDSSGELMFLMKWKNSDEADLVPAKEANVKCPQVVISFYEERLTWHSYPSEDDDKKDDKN
#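 Compound inhibition of the preformed complex between 50 nM HP1-beta and 50 nM biotinylated H3K9me3 peptide was read by AlphaScreen. Buffer was PBS pH 7.4 with 0.01% Tween-20. Incubations ran 30 min at room temperature, with 10 ug/mL donor/acceptor beads.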
# BAZ2B block: qHTS Assay for Inhibitors of BAZ2B. Bromodomain adjacent to zinc finger domain protein 2B (Homo sapiens), Q9UIF8. AlphaScreen BAZ2B-H3K14Ac peptide displacement. Potency, µM (highest dose often 114 µM), for the others: at the highest dose activity change, negative = inhibition, actives largely listed as inhibitors. actives 4.4% (n = 360,000); further: potency means the concentration at half of the fitted maximal effect; on the % scale 0 is the no-effect control and ±100 the full control effect; nearly all actives have a fitted effect of over 60% in size
#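 AlphaScreen displacement: compounds (up to 110uM) incubated 30 min at room temperature with a preformed 50 nM BAZ2B/50 nM biotinylated H3K14Ac peptide complex in PBS pH 7.4 with Tween-20. Donor and acceptor beads at 10 ug/mL final added, 20 min light-protected before reading.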
# Active calls of the source: *; ? = inconclusive; nt = no result given; [ ] = remark or other dose. Unless noted, the call rests on the fitted dose curve; in most records, active means well fitted inhibition curve with a large enough effect; inconclusive means small, poorly fitted or top-dose-only effect; inactive means no such curve, though single readings can be large or run the other way.
SMILES,Six1-Eya2 inh,G9a inh,CtBP-E1A blk,JMJD2A Tudor,HP1b chromo inh,BAZ2B block
Cc1cc(C)n(CC(=O)O)c(=O)c1[N+](=O)[O-],-8,45µM*,0,-8%,15%,-17%
CC(C)C(=O)Nc1cccc(NC(=O)CCN2C(=O)c3ccccc3S2(=O)=O)c1,-10,21%[59 µM],-16,-4%,11%,-1%
CC1CCCC/C1=N\NC(=S)Nc1ccccc1 (stereo not drawn),3,32µM*,-7,?,2%,?
S=C(Nc1ccc(N2CCOCC2)cc1)Nc1ccc2nc(-c3ccco3)c(-c3ccco3)nc2c1,?,32µM*,?,?,-53%,?
COc1ccc(OC)c(NC(=O)NCCc2c[nH]c3ccccc23)c1,-16,79µM*,-14,-32%,-13%,?
Cc1ccc(CC2CC(=O)N(CCc3ccccc3)C2=O)cc1 (stereo not drawn),16,52%,-4,16%,65%,14%
CCCCN1C(=O)/C(=C/C=C2\SCCN2C)SC1=S,?,13µM*,6,35µM*,28µM*,10µM*
CCOC(=O)C(C)Sc1ccc2nnc(-c3ccc(OCC)cc3)n2n1 (stereo not drawn),nt,nt,nt,0%[57.1 µM],17%[57 µM],nt
Nc1n[nH]c(N)c1N=Nc1ccc(F)cc1,1,-4%,nt,?,21%,?
Cc1ccc(-n2c(=O)c3sccc3n(CC(=O)NCc3ccco3)c2=O)cc1,-1,79µM*,0,-12%,20%,14%
OC(C#CCN1CCCC1)c1ccccc1 (stereo not drawn),2,45µM*,8,-11%,19%,-33%
CCN(CC)S(=O)(=O)c1cccc(N=NC2=C(O)CCCC2=O)c1,-23,?,3,-27%,23%,?
COc1ccc(NC(=S)N2CCCN(Cc3cccc(Cl)c3)C2)cc1,-9,12%[59 µM],-14,?,4%,?
O=C(O)c1cc(=O)c2c(Cl)cc(Cl)cc2[nH]1,-14,16%[12.7 µM],-5,50µM*,4%,nt
Cc1cccc(N2CCN(CCNC(=O)Nc3ccc(Cl)cc3)CC2)c1C,nt,-27%[59 µM],nt,-17%,0%,-3%
Cc1ccc(C(=O)CSc2nc3cc(S(=O)(=O)N4CCOCC4)ccc3o2)cc1,6,32µM*,-3,-13%,5%,2%
COc1ccc(-c2ccc3ncnc(N(C)Cc4csc(C)n4)c3c2)cc1OC,nt,nt,nt,-15%,nt,nt
Cc1cccc(NC(=O)CN2C(=O)C(c3ccccc3)=NC23CCC(C)CC3)c1 (stereo not drawn),nt,5%[59 µM],nt,-9%,26%,-1%
COc1cccc(Nc2nc(N)c([N+](=O)[O-])c(NCc3ccccc3)n2)c1,-3,45µM*,nt,?,?,?
COC(=O)c1ccc(NC(=S)NC(=O)C2CCC2)cc1,-3,79µM*,-7,-6%,47%,-6%
Cc1ccc(Nc2cc(C)nn2-c2nc(C)cc(=O)[nH]2)cc1,-82*,-5%[12.7 µM],-81*,?,24%,9%[57.1 µM]
CSc1cccc(Nc2ccc(S(=O)(=O)N3CCOCC3)cc2[N+](=O)[O-])c1,?,?,nt,?,-14%,?
CC1=NN(c2cccc(C(=O)O)c2)C(=O)/C1=C\C=C/c1ccccc1,4,40µM*,2,?,?,?
Cc1cccc(-n2c3c(cc(-c4nc(-c5ccc(Cl)cc5)cs4)c2=O)C(=O)CC(C)(C)C3)c1,nt,-6%[59 µM],nt,15%,17%,15%
COCCCN1CN(S(=O)(=O)c2cccs2)c2nc3ccccc3nc21,9,13µM*,1,-14%,24%,-6%
SMILES,Six1-Eya2 inh,G9a inh,CtBP-E1A blk,JMJD2A Tudor,HP1b chromo inh,BAZ2B block
Cn1cc(-c2cc3n(n2)CCC(=O)N3CCCC(=O)Nc2ccccc2Cl)c2ccccc21,nt,-10%[59 µM],nt,-24%,8%[57 µM],-9%
CN(C)CCCNC(=O)c1ccc(-c2ccccc2)cc1,-3,-5%,-1,-12%,21%,6%
C=CCn1c(Cc2c[nH]c3ccccc23)nnc1SCC(=O)NCc1ccccc1,-2,8%,-8,1%,15%,11%[57.1 µM]
CC(=O)N1CCN(c2ccc(Oc3ccc([N+](=O)[O-])c(C(F)(F)F)c3)cc2)CC1,-18,50µM*,-17,?,-36%,?
O=C1c2ccccc2C(=O)c2c(NCCc3ccc(O)cc3)ccc(NCCc3ccc(O)cc3)c21,nt,1.8µM*,nt,nt,nt,nt
C[C@@H]1NC(=O)c2cc([N+](=O)[O-])cc(I)c2OCC[C@@H](C(N)=O)NC(=O)[C@H](CCC(=O)O)NC1=O,nt,28µM*,nt,nt,nt,?
CCOC(=O)C(NC(=O)c1ccccc1Cl)(Nc1sc2c(c1C(N)=O)CCC2)C(F)(F)F (stereo not drawn),1,28µM*,nt,-20%,17%,-1%
COc1ccc(CCNC(=O)CCCc2nnc3n(C)c(=O)c4sccc4n23)cc1OC,-8,22µM*,-3,-4%,25%,?
Cc1ccc(N(Cc2ccc(C(=O)NCC3CCCO3)cc2)S(C)(=O)=O)cc1C (stereo not drawn),-2,4%,-3,-8%,5%,-17%
Cc1c(Cc2c(C)n(C)n(-c3ccccc3)c2=O)c(=O)n(-c2ccccc2)n1C,6,-5%,0,19%[57.1 µM],46%,4%
CCC(Sc1nnc(C)n2c1cc1occc12)C(=O)Nc1ccccc1OC (stereo not drawn),nt,-7%[59 µM],nt,-22%,5%,-39%
COc1ccc(N2CCN(C3=CC(=O)N(c4cccc(Cl)c4)C3=O)CC2)cc1,1,?,-2,?,?,11µM*
Cc1ccc2c(c1)c1c(n2C)C(C(N)=O)CCC1 (stereo not drawn),-7,40µM*,-1,-18%,13%,-29%
COc1cc(/C=C2/C(=O)NN(c3cccc(C)c3)C2=O)ccc1OC(=O)c1ccco1,-8,?,-16,-23%,-7%,?
CCc1ccc(CNC(=O)Cn2nc(C)c3c(C)n(-c4ccc(C)cc4)nc3c2=O)cc1,nt,3%[59 µM],nt,-7%,42%,-4%
O=C(O)c1ccc(/C=N/N2CCN(Cc3cccc4ccccc34)CC2)cc1,1,45µM*,-4,-35%,-13%,-33%
COc1ccc(C(=O)Nc2cc(-c3nc4ncccc4o3)ccc2C)cc1Br,nt,-1%[59 µM],nt,-28%,4%,-5%

# From PubChem
